Bioassay records deposited in PubChem by The Scripps Research Institute Molecular Screening Center.
Compounds with a hit are over-represented: about 3.4% of the library has one in this group of screens.
TEAD-YAP block: TEAD-YAP interaction inhibition. HEK-TIYL cells, TEAD-Gal4/YAP UAS-luciferase luminescence. inhibition, % at 9.12 µM. 640,000 tested, 1.4% active; in the data active = inhibition above about 32%;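 note: 0% = median of test compound wells and 100% = reference inhibitor wells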
FBW7 activator: human FBW7 E3 ligase activation, primary screen; Q969H0; 650,000 tested, 0.13% active; normalized activity (activation), % at 26.1 µM; AlphaScreen FBW7–phospho-cyclin E peptide binding, activator screen; in the data active = normalized activity above about 1.9%;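 note: purified mutant Fbw7 with reduced substrate affinity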
MITF primary: human MITF inhibition, primary screen; AlphaScreen MITF homodimerization, bead proximity signal; inhibition, % at 2.6 µM; 650,000 tested, 0.91% active; AID 1259374; in the data active = inhibition above about 50%;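 note: 0% = vehicle wells with protein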
Target sequence (O75030 whole entry, looked up): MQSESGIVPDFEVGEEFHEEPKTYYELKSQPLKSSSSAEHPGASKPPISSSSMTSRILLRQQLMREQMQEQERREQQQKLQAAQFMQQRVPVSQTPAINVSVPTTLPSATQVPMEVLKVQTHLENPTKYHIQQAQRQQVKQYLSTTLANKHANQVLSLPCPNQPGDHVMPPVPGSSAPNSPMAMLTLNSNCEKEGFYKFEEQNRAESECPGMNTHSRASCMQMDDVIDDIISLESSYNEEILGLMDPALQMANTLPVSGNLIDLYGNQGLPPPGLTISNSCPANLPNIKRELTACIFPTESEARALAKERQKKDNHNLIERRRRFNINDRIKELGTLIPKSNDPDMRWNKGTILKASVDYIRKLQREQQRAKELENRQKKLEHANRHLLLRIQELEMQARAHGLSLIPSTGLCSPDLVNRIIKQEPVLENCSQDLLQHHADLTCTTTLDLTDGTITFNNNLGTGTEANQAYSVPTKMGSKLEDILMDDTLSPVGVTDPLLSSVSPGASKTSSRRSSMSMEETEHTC
GPR151 activ: activates the human receptor GPR151; PathHunter beta-arrestin GPR151 cells, luminescence; activation, % at 11.2 µM; 650,000 tested, 1% active; AID 1508602; in the data active = activation above about 4.9%;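 note: 0% = median of compound wells and 100% = cells with positive control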
Numbers without * were called inactive.

SMILES	TEAD-YAP block	FBW7 activator	MITF primary	GPR151 activ
CCN1CCN(CC(=O)Nc2ccc(Cl)cc2)C(=O)C1=O	7	1.9*	19	-2
COc1cc(C(=O)/C=C/Nc2ccccc2C(N)=O)cc(OC)c1OC	38*	1	6	-1
COc1cc(OC)cc(C(=O)N/N=C(\C)CC(=O)Nc2ccccc2C(F)(F)F)c1	49*	0	-2	-2
CS(=O)(=O)c1ccc(-c2ccc3c(c2)CC(CNC(=O)/C=C/c2cccnc2)O3)cc1 (centres undefined)	39*	0	-1	1
CCc1ccc(N2C(=O)NC(=O)/C(=C\c3cc(C)n(-c4cccnc4)c3C)C2=O)cc1	5	0	-17	-2
CCCC(=O)c1ccc(N2CCN(C(=O)c3ccccc3F)CC2)c(F)c1	-4	0	5	0
CC(C)(S)C(=O)N[C@@H](CS)C(=O)O	-2	0	-9	-2
O=C(Nc1ccc2c(c1)OCCO2)c1ccccc1	12	0	10	0
NC(=O)c1ccc(Nc2nccc(-c3cccc(Nc4ccccc4)c3)n2)cc1Cl	36*	0	-2	0
Cc1cc(C)cc(-n2cnc3cc(C(=O)NCc4ccc5c(c4)OCO5)ccc32)c1	-3	0	-16	-1
CCN(CC)c1nc(Nc2ccccc2)nc(Nc2cc(OC)c(OC)c(OC)c2)n1	-1	0	9	0
Cn1c(=O)c2ncn(CC(=O)N/N=C/c3cc(Br)ccc3O)c2n(C)c1=O	12	-1	63*	-1
OC1CCN(Cc2ccccc2Cl)CC1	5	0	18	1
O=C(Nc1ccc(Br)cc1)c1ccc(F)c(S(=O)(=O)NC2CCCCCC2)c1	40*	0	-3	0
O=C(c1n[nH]c2c1CCCC2)n1ccnc1	54*	0	10	1
COC(=O)c1cn(NC(=O)c2ccc([N+](=O)[O-])o2)c(=O)c2ccccc12	5	0	6	-1
CCOC(=O)c1ccc(Nc2cc(C)nc(-c3ccccc3)n2)cc1	40*	0	7	3
COc1cc(NC(=O)c2ccc3nc(-c4ccc(C(N)=O)cc4)sc3c2)cc(OC)c1OC	46*	0	-3	-1
O=C(CCc1nc(-c2cnccn2)no1)NCc1cccc(C(F)(F)F)c1	-5	0	-5	1
Cc1ccc(/C=C/c2ccc(N(C)C)cc2)[n+](C)c1	70*	-1	9	1
Cc1ccc(C)c(C(=O)COC(=O)c2cccc(NC(=O)Cc3ccccc3)c2)c1	42*	0	1	0
COc1ccc(-c2nc(C(=O)NCc3cccnc3)cs2)cc1	7	0	13	0
Cc1ccc(-c2cnc(N3CCC4(CC3)OCCO4)nc2)cc1	-49	0	3	-3
CCOc1ccc(C(C)NC(=O)CCc2ccccc2)cc1 (centres undefined)	-1	0	-6	0
CCN(CC)c1cc(-c2ccccc2F)nc(-c2ccncc2)n1	-10	0	5	1
SMILES	TEAD-YAP block	FBW7 activator	MITF primary	GPR151 activ
O=C(c1ccc(Cl)cc1)c1cc([N+](=O)[O-])ccc1N1CCOCC1	53*	0	19	-1
O=C(/C=C/c1ccc(F)cc1)Nc1ccccn1	57*	0	11	-8
Cc1c(C(=O)OC2CCCC2)[nH]c2c1C(=O)CC(c1ccco1)C2 (centres undefined)	55*	1	5	3
Cc1ccc(C(=O)O/N=C(\N)c2ccccn2)c(C)c1	90*	0	-4	-10
CCOC(=O)Cn1nnnc1C(CC)N(CCCO)Cc1cc2cc(C)ccc2[nH]c1=O (centres undefined)	7	0	3	-1
Cc1c(C(=O)NCCN2CCOCC2)sc2ncn(CC(=O)N3CCCCC3C)c(=O)c12 (centres undefined)	-4	2	20	0
CCOC(=O)c1c(NC(=O)c2cccc(Cl)c2)sc(C(N)=O)c1C	4	0	23	0
COc1ccc2cc(CN(Cc3ccco3)C(=O)Nc3ccccc3OC)c(=O)[nH]c2c1	54*	0	16	-1
CCCCOc1ccc(N2CC(C(=O)NCC(C)C)CC2=O)cc1 (centres undefined)	5	0	5	1
c1cncc(CNc2nc(Nc3ccc(-n4ccnc4)cc3)nc3c2ncn3-c2ccsc2)c1	55*	0	6	0
CCOC(=O)N1CCN(c2c(NC3CCCCC3)c(=O)c2=O)CC1	1	0	10	0
c1cn(-c2ccc(Nc3nccc(Nc4ccc(N5CCOCC5)cc4)n3)cc2)cn1	50*	0	21	4
O=C(NCc1ccccc1F)C1CN(c2nc3ccccc3s2)C1	-36	0	2	1
Fc1ccc(Nc2nc(NCc3ccco3)c3ccccc3n2)cc1	36*	0	29	0
COc1cc(-c2cncc(-c3ccccc3N(C)C)n2)cc(OC)c1OC	-3	0	-8	0
CN(C)S(=O)(=O)N1CCN(Cc2nc3ccccc3n2Cc2ccccc2)CC1	-11	0	-5	1
CCn1nc(-c2ccc(C(F)(F)F)cc2)nc2c(=O)n(C)c(=O)nc1-2	-2	0	15	-8
O=c1c2c3c(sc2ncn1CCc1ccccc1Cl)CC(NCCCO)CC3 (centres undefined)	-8	0	-6	1
COCCNC(=O)[C@@H]1C[C@H](NCc2ccc(C(C)C)cc2)CN1Cc1ccccc1Cl	-10	1	7	1
O=C(O)CCNc1cc(N2CCCCC2)c2noc3c2c1C(=O)c1ccccc1-3	14	0	89*	3
COc1cccc(NC(=O)N2CCC3(CC2)NCCc2c3[nH]c3ccc(Cl)cc23)c1	48*	0	15	0
O=C1NN(C(=O)c2ccccc2)C2Cc3ccccc3C12 (centres undefined)	4	0	13	1
COc1ccc2c(c1)CC(C(=O)Nc1ccc(-c3cn[nH]c3)cc1OCCO)CO2 (centres undefined)	39*	1	34	1
CC(=O)Nc1ccc(Nc2nc(-c3cccc(N)c3)nc3c2ncn3-c2ccsc2)cc1	43*	0	-2	3
COCc1c(C(=O)N/N=C/c2cc(Cl)ccc2O)nnn1-c1nonc1N	61*	0	38	0
SMILES	TEAD-YAP block	FBW7 activator	MITF primary	GPR151 activ
CC(C)CC(=O)N1CCC(C2(CCc3ccccc3)NC(=O)N(CCN(C)C)C2=O)CC1 (centres undefined)	9	0	3	-1
CCOc1ccc(N=C(NN)c2ccc3ccccc3n2)cc1	94*	0	2	2
O=C(CC1NCCNC1=O)Nc1ccccc1 (centres undefined)	-1	0	-7	0
COCc1cc(CN2CCCCC2)c(O)c2ncccc12	76*	-1	98*	1
CCCCNC(=O)c1c[nH]c2ccc(S(=O)(=O)N(CC)c3ccccc3)cc2c1=O	6	0	18	2
O=C(Nc1nc(CCC(=O)N2CCN(c3ccccc3F)CC2)cs1)NC1CCCCC1	5	0	5	3
Cc1cccc(-n2ncc3c(Nc4cccc5ccccc45)ncnc32)c1	32*	0	19	-1
O=C(N/N=C/c1cc(Cl)cc(Br)c1O)c1cccnc1	79*	0	64*	2
Cc1ccnc(Nc2nc(-c3ccccn3)cs2)c1	73*	-2	103*	-3
O=C(O)CCN1C(=O)/C(=C\c2cccc(F)c2)SC1=S	0	0	4	0
